# Results filed as inconclusive are left out. Where a call stands in place of a potency, no number is given. Values without a mark were called inactive. The source made the active and inactive calls. The call rests on the fitted dose curve.
# Experiment: p53 small molecule agonists, cell-based qHTS assay with rat liver microsomes: qHTS cell viability counter screen (AID 1963580); further: nearly all actives have a fitted effect of over 45% in size
# Details: p53RE-bla HCT-116 + rat microsomes, ATP viability, 16 h; series mostly up to 66 µM
# From the text: National Center for Advancing Translational Sciences [NCATS]
# Division of Preclinical Innovation [DPI]
# U.S. Environmental Protection Agency [EPA]
# National Institutes of Environmental Health Sciences [NIEHS]
# National Toxicology Program [NTP]
# U.S. Food and Drug Administration [FDA]
# p53, a tumor suppressor protein, is activated following cellular insult, including DNA damage and other cellular stresses. The activation of p53 regulates cell fate by inducing DNA repair, cell cycle arrest, apoptosis, or cellular senescence. The activation of p53, therefore, is a good indicator of DNA damage and other cellular stresses. The CellSensor p53RE-bla HCT-116 cell line contains a stably integrated beta-lactamase reporter gene under control of the p53 response elements. The activation of the reporter gene under culture conditions can be detected by fluorescence intensity. This cell line was used to screen the Tox21 10K compound library in the condition of presence of rat liver microsomes and to identify agonists that activate the p53 signaling pathway after in vitro metabolic activation (Ooka et al., Archive of Toxicology 96:1975-1987, 2022). The cytotoxicity of the Tox21 compound library against the p53 RE-bla HCT-116 cell line was tested in parallel by measuring the intra cellular ATP content in the same wells.
# Tox21 Assay Protocol Summary:
# The p53RE-bla cells were dispensed at 4,000cells/3ul/well in 1536-well black-clear bottom plates. After the assay plates were incubated at 37 C, 5% CO2 incubator for 5 hours, 23 nL of compounds dissolved in DMSO, positive controls or DMSO only was transferred to the assay plate. Following compound addition, 3 uL of rat liver microsomes (Molecular Toxicology, Boone, NC) at final concentration of 0.5 mg/mL and 1uL of B-Nicotinamide adenine dinucleotide 2'-phosphate (NADPH) at final concentration of 0.5 mg/mL were transferred to the assay plate. The plates were incubated at 37 C for 16 hours. 1 uL of LiveBLAzer detection mixture was added to each well and the plates were incubated at room temperature in the dark for 2 h. Fluorescence intensity at 460 and 530 nm emission and 405 nm excitation were measured by an Envision plate reader. For cell viability readout that measures cytotoxicity, 4 ul/well of CellTiter-Glo reagent was added into the assay plates using a Flying Reagent Dispenser. After 30 min incubation at room temperature, the luminescence intensity in the plates was measured using a ViewLux plate reader.
# Potency means the concentration at half of the fitted maximal effect.
SMILES,Potency,"activity change, negative = cytotoxicity"
SCCOCCOCCS,inactive,–
O=c1[nH]nc(-c2ccc([N+](=O)[O-])o2)o1,inactive,–
CCc1cc(C(C)(C)C)c(O)c(C(C)(C)C)c1,inactive,–
CCC(C)(C)OC,inactive,–
CC(=O)CCc1ccc(OC(C)=O)cc1,inactive,–
CCN[C@H]1C[C@H](C)S(=O)(=O)c2sc(S(N)(=O)=O)cc21,inactive,–
Nc1ccc(N=Nc2ccccc2)c(N)c1,inactive,–
Nc1ccc(F)cc1,inactive,–
CCc1ccccc1,inactive,–
Nc1nc(F)nc2c1ncn2[C@@H]1O[C@H](CO)[C@@H](O)[C@@H]1O,inactive,–
CCOC(=O)c1ccc(C2CCC(NC[C@H](O)COc3ccc(O)c(NS(C)(=O)=O)c3)CC2)cc1 (stereo not given in full),inactive,–
Nc1ccc(/C=C/c2ccc(N)cc2S(=O)(=O)O)c(S(=O)(=O)O)c1,–,0.884% [at 0.249 µM]
Cc1c(C)n(Cc2ccccc2)c2ccc(C(=O)OCCN(C)C)cc12,inactive,–
O=C(CC(=O)c1ccccc1)c1ccccc1,inactive,–
COc1cc(C)nc(-n2nc(C)cc2OC)n1,inactive,–
CN(C)CCOCCO,inactive,–
Cc1ccc(O)c([C@H](CCN(C(C)C)C(C)C)c2ccccc2)c1,inactive,–
Cc1ccc(C(C)C)cc2c(C)ccc1-2,inactive,–
COC(=O)/C=C/C(C)=C\C=C\C(C)=C\C=C\C=C(C)\C=C\C=C(C)\C=C\C(=O)O,inactive,–
O=C1C=CC(=O)N1,29.6 µM (active),–

SMILES,Potency,"activity change, negative = cytotoxicity"
O=S(c1cc(Cl)cc(Cl)c1O)c1cc(Cl)cc(Cl)c1O,inactive,–
CC(CC=O)CCCC(C)(C)O (stereo not given),inactive,–
CCNC(=O)/C=C/c1cccc(Br)c1,inactive,–
CC1=CC(=O)CCC1,inactive,–
OC12N=C(c3ccccc3)SC1Cc1cc(Cl)ccc12 (stereo not given),inactive,–
CCCCOc1ccc(N)cc1,inactive,–
Nc1nc(Cl)cc(Cl)n1,inactive,–
O=C(O)/C=C/c1ccc(O)c(O)c1,inactive,–
CC1(C)C(=O)N(Br)C(=O)N1Br,inactive,–
Cc1cc2nc(N)sc2cc1C,inactive,–
O=C(/C=C/c1ccc(O)c(O)c1)O[C@@H]1C[C@@](OC(=O)/C=C/c2ccc(O)c(O)c2)(C(=O)O)C[C@@H](O)[C@@H]1O,inactive,–
Cc1c(C(=O)O)c(O)cc2c1C(=O)c1c(O)c([C@@H]3O[C@H](CO)[C@@H](O)[C@H](O)[C@H]3O)c(O)c(O)c1C2=O,inactive,–
Cc1c(Cl)c(=O)oc2cc(O)ccc12,inactive,–
S=P(N1CC1)(N1CC1)N1CC1,inactive,–
O=[N+]([O-])c1ccc(Cl)cc1Cl,inactive,–
CCCCC(CC)COC(=O)c1ccccc1 (stereo not given),inactive,–
NC(=O)CCCCC1CCSS1 (stereo not given),inactive,–
O=C(O)c1nc(Cl)c(Cl)c(Cl)c1Cl,inactive,–
NO,inactive,–
C[C@H](CCC(=O)O)[C@H]1CC[C@H]2[C@@H]3C(=O)C[C@@H]4CC(=O)CC[C@]4(C)[C@H]3CC(=O)[C@]12C,inactive,–

# Source: PubChem BioAssay (Tox21)
